Screens as filed in PubChem.
Only some compounds are listed: those with a hit (about 11% of all), similar ones and a draw of the others.
HTT aggregate: mutant huntingtin aggregation inhibition; PC12 HttQ103-GFP aggregates, Acumen cytometry, 40 h; Potency, µM (highest dose often 46.1 µM), hits mostly inhibitors; hit rate 1.1% among 220,000; note: nearly all actives have a fitted effect of over 60% in size
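Multiplexed with ATP-based cell death, this channel scores GFP aggregates in PC12 cells expressing inducible HTTex1-Q103-GFP. Induction used 100 nM tebufenozide; compounds were tested in concentration series.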
GoLoco inh red: inhibitors of human Gai1-RGS12 GoLoco interaction (red fluorophore). AID 880. Gai1:RGS12 GoLoco peptide FP, rhodamine, 10 min. Potency, µM (titrated, usually from 61.6 µM), hits mostly inhibitors. P63096. hit rate 0.44% among 230,000; active = well fitted inhibition curve with a large enough effect, not every such curve was filed as active; inactive = no such curve, though single readings can be large or run the other way; note: nearly all actives have a fitted effect of over 30% in size
Target sequence (P63096 whole entry, looked up): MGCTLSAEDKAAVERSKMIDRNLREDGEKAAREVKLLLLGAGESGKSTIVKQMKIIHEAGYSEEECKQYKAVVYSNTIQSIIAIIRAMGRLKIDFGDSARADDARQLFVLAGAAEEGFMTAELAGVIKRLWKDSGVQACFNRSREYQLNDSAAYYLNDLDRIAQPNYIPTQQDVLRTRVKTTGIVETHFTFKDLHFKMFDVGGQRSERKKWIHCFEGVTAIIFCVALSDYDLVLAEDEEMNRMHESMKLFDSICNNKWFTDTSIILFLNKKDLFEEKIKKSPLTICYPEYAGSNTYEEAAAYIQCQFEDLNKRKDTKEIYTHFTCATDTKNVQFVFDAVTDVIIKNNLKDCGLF
ALDH1A1 block: inhibitors of human aldehyde dehydrogenase 1A1. hit rate 7.3% among 220,000. Purified ALDH1A1, NADH fluorescence, propionaldehyde substrate. AID 1030. Potency, µM (titrated, usually from 75.3 µM), actives largely listed as inhibitors; active = well fitted inhibition curve with a large enough effect, not every such curve was filed as active; inconclusive = small, poorly fitted or top-dose-only effect, or another doubt; inactive = no such curve, though single readings can be large or run the other way
HPGD block: blocks human HPGD enzyme activity | hit rate 4.3% among 150,000 | AID 894 | P15428 | purified HPGD, NADH fluorescence kinetic, PGE2 substrate | Potency, µM, hits mostly inhibitors; active = well fitted inhibition curve with a large enough effect, not every such curve was filed as active; inconclusive = small, poorly fitted or top-dose-only effect, or another doubt; inactive = no such curve, though single readings can be large or run the other way
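NADH formation kinetics: reaction with 30 uM PGE2 and 1 mM NAD+ (final), 20 nM enzyme, Tris-HCl pH 8 with Tween 20, after 15 min compound preincubation at room temperature. Fluorescence change, last versus first of five reads.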
HTT cytoprotect: protects HTT-Q103 PC12 cells, measured by ATP; PC12 HTT-Q103 induced, cytoprotection, ATP luminescence, 40 h; Potency, µM (top dose mostly 56.4 µM), usual class: activators; hit rate 0.14% among 230,000; AID 1471; note: nearly all actives have a fitted effect of over 45% in size
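Stable PC12 Q103-GFP cells in serum-supplemented, phenol red-free DMEM; induction by tebufenozide at 100 nM final; compound dose series; cell viability quantified luminescently from ATP.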
PNC inhibitor: perinucleolar compartment assembly inhibition; PC3M PTB-GFP, PNC prevalence imaging, 16 h; stronger effect = lower value; hit rate 3.1% among 140,000; AID 2417; activity change (PNC), negative = inhibition, % at 10 µM;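 active = readout at or below -70, meaning at least 70% loss of cells showing the perinucleolar compartment, a nuclear body marking cancer cells; inconclusive = readout between -30 and a set limit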
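Compounds are pinned in duplicate onto adhered PC3M cells stably expressing GFP-tagged PTB and incubated 16 h at 37 C. Cells are then fixed, nuclei stained with Hoechst, and PNC-positive cells counted.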
Hits are given with their value; [ ] = another dose, or the depositor's remark. Unless noted, calls come from the whole dose curve; as a rule, active = well fitted curve in the direction sought with a large enough effect; inconclusive = small, poorly fitted or top-dose-only effect, or another doubt; inactive = no such curve, though single readings can be large; an effect the other way counts as inactive or inconclusive.

Screening C/C=C/C(=O)Nc1cccc(C(F)(F)F)c1 returned HTT aggregate inactive, GoLoco inh red inactive, ALDH1A1 block inactive, HPGD block inactive, HTT cytoprotect inactive[1.9 µM] and PNC inhibitor inactive.
CC(=O)c1cccc(NC(=O)COc2cc3oc(=O)c(CC(C)O)c(C)c3cc2Cl)c1 (centres undefined) was read as HTT aggregate 3.55µM, GoLoco inh red inactive, ALDH1A1 block inconclusive, HPGD block inconclusive, HTT cytoprotect inactive[10 µM] and PNC inhibitor inactive.
For COc1ccc(C(=O)c2cc([N+](=O)[O-])ccc2N2CCN(C)CC2)cc1 the results were HTT aggregate inactive, GoLoco inh red inactive, ALDH1A1 block 5µM and HTT cytoprotect inactive.
COc1cccc(/C(N)=N/OC(=O)Cc2ccccc2[N+](=O)[O-])c1 was read as HTT aggregate inactive, GoLoco inh red inactive and ALDH1A1 block inactive.
`CCOC(=O)N1CCN(S(=O)(=O)c2cc(Br)cc3c2N(C(=O)CC)CC3)CC1` gave HTT aggregate inactive, GoLoco inh red inactive, ALDH1A1 block inactive, HPGD block inactive, HTT cytoprotect inactive and PNC inhibitor inconclusive.
CN1C(=O)NC(c2ccccc2)(C(F)(F)F)S/C1=C(/C#N)c1nnc(N2CCOCC2)n1-c1ccccc1 (centres undefined) was read as HTT aggregate inconclusive, GoLoco inh red inactive, ALDH1A1 block inactive, HPGD block inactive, HTT cytoprotect inactive[1.9 µM] and PNC inhibitor inactive.
Screening O=C(O)c1ccc(S(=O)(=O)c2ccc3c(c2)C(=O)N(CC2CCCO2)C3=O)cc1 (centres undefined) returned HTT aggregate inactive, GoLoco inh red inactive, ALDH1A1 block inactive, HPGD block inactive, HTT cytoprotect inactive and PNC inhibitor -100.
CCc1ccc(C(=O)NCC2COc3ccccc3O2)o1 (centres undefined) was read as HTT aggregate inactive, GoLoco inh red inactive, ALDH1A1 block inactive, HPGD block 18µM, HTT cytoprotect inactive[10 µM] and PNC inhibitor inactive.
`CCOCC(=O)Nc1cc(C(=O)Nc2ccc(F)cc2)ccc1Cl` gave HTT aggregate inactive[9.22 µM], GoLoco inh red inactive, ALDH1A1 block inactive and HTT cytoprotect inactive[10 µM].
CC(=O)C1=C(O)CC(c2ccccc2)CC1=NCCc1c(C)[nH]c2ccccc12 (centres undefined) was read as HTT aggregate inactive, GoLoco inh red inactive, ALDH1A1 block inactive, HPGD block inactive and PNC inhibitor inactive.
For COc1ccccc1Cn1c(=O)c2ccccc2n2c(Sc3ncnc4sccc34)nnc12 the results were HTT aggregate inconclusive, GoLoco inh red inactive, ALDH1A1 block inconclusive, HPGD block inactive, HTT cytoprotect 1.6µM and PNC inhibitor inactive.
Screening CC1=NOC(=O)/C1=C\c1ccc(-c2ccc(Cl)cc2Cl)o1 returned HTT aggregate inactive, GoLoco inh red inactive, ALDH1A1 block 10µM, HPGD block 1.8µM, HTT cytoprotect inactive and PNC inhibitor inactive.
